# From PubChem BioAssay (NCATS)
# Where “and” joins values, the source holds several entries; their conditions need not be identical. Equal entries are not always repeated. Inconclusive results are not listed. A call without a number means that no potency is given here. The source holds several records for some structures; these can differ, active in one and inactive in another. Calls of active or inactive are those of the source. Unless noted, calls follow the shape of the dose curve; as a rule, active = well fitted curve in the direction sought with a large enough effect; inconclusive = small, poorly fitted or top-dose-only effect, or another doubt; inactive = no such curve, though single readings can be large; an effect the other way counts as inactive or inconclusive.
# Key:
# Papain (Carica papaya) = Papain (Carica papaya) (UniProt P00784); experiment: Primary qHTS assay for inhibitors of the protease papain (AID 1645873); conditions: papain Z-FR-AMC cleavage, AMC fluorescence; series mostly up to 49.8 µM;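 also: papain turnover of Z-FR-AMC read as the AMC fluorescence gain over 10 min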; also: potency is read from the fitted curve at half-maximal effect
# [1] = Primary qHTS for inhibitors of nuclear receptor binding SET domain protein 2 (NSD2) in an RCH-ACV wild type WT cells (2C) (AID 1645877); conditions: RCH-ACV NSD2 WT (2C) viability, CellTiter-Glo, 72 h; series mostly up to 44.9 µM; also: nearly all actives have a fitted effect of over 70% in size; also: potency is read from the fitted curve at half-maximal effect
# [2] = Primary qHTS for inhibitors of nuclear receptor binding SET domain protein 2 (NSD2) in an isogenic RCH-ACV NSD2 p.E1099K mutant (9B) (AID 1645876); conditions: RCH-ACV (leukaemia line) NSD2 E1099K (9B) viability, CellTiter-Glo, 72 h; series mostly up to 44.9 µM; also: nearly all actives have a fitted effect of over 70% in size; also: potency is read from the fitted curve at half-maximal effect
# [3] = target: Rap guanine nucleotide exchange factor 3 (Homo sapiens) (UniProt O95398); experiment: Confirmatory qHTS for antagonist of cAMP-regulated guanine nucleotide exchange factor 3 (EPAC1) (AID 1645880); conditions: EPAC1 Rap1B-BODIPY-GDP exchange, fluorescence; series mostly up to 115 µM; also: nearly all actives have a fitted effect of over 55% in size
# Method in brief: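 Nucleotide exchange uses 100 nM EPAC1, 250 nM RAP1B-BODIPY-GDP and 50 uM GDP, with compounds in a concentration-titration series. After 5 min at room temperature, fluorescence (480 nm ex/540 nm em) is read every 5 min for 30 min. Data are normalized to control ATA and DMSO.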
# [4] = target: Rap guanine nucleotide exchange factor 3 (Homo sapiens) (UniProt O95398); experiment: Confirmatory qHTS for agonist of cAMP-regulated guanine nucleotide exchange factor 3 (EPAC1) (AID 1645881); conditions: EPAC1 Rap1B BODIPY-GDP exchange fluorescence; series mostly up to 154 µM; also: nearly all actives have a fitted effect of over 75% in size; also: potency is read from the fitted curve at half-maximal effect
# [5] = target: Rap guanine nucleotide exchange factor 4 (Homo sapiens) (UniProt Q8WZA2); experiment: Confirmatory qHTS for agonist of cAMP-regulated guanine nucleotide exchange factor 4 (EPAC2) (AID 1645884); conditions: EPAC2 GEF activity, Rap1B-BODIPY-GDP fluorescence; series mostly up to 154 µM;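 also: nucleotide exchange releases bodipy-GDP from Rap1 and this lowers its fluorescence; nearly all actives have a fitted effect of over 65% in size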; also: potency is read from the fitted curve at half-maximal effect
# [6] = target: Rap guanine nucleotide exchange factor 4 (Homo sapiens) (UniProt Q8WZA2); experiment: Confirmatory qHTS for antagonist of cAMP-regulated guanine nucleotide exchange factor 4 (EPAC2) (AID 1645885); conditions: EPAC2 Rap1B-BODIPY-GDP exchange fluorescence, biochemical; series mostly up to 114 µM; also: nearly all actives have a fitted effect of over 25% in size; also: potency is read from the fitted curve at half-maximal effect
# [7] = target: Rap guanine nucleotide exchange factor 3 (Homo sapiens) (UniProt O95398); experiment: Counterscreen qHTS for antagonist of cAMP-regulated guanine nucleotide exchange factor 3 (EPAC1) (AID 1645888); conditions: Rap1B-BODIPY-GDP nucleotide exchange, fluorescence; series mostly up to 154 µM;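 also: fluorescence loss as bound BODIPY-GDP is released from Rap1B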
# Method in brief: (§1)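 Rap1B–BODIPY-GDP (250 nM) with 50 uM GDP; compounds pin-transferred to 9.74 nM–152 uM final (activator) or from 7.32 nM upwards (inhibitor). Fluorescence Ex/Em 480/540 nm read at 5 and 30 min, then after adding cAMP or buffer, at room temperature.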
# [8] = target: Rap guanine nucleotide exchange factor 3 (Homo sapiens) (UniProt O95398); experiment: Counterscreen qHTS for agonist of cAMP-regulated guanine nucleotide exchange factor 3 (EPAC1) (AID 1645889); conditions: EPAC1 Rap1B-BODIPY-GDP exchange, fluorescence; series mostly up to 154 µM; also: potency is read from the fitted curve at half-maximal effect; nearly all actives have a fitted effect of over 40% in size
# Method in brief: as §1
# [9] = NCATS anti-infectives library activity on the primary C. elegans qHTS viability assay (AID 1745855; calls by dose curve; also: potency is read from the fitted curve at half-maximal effect); conditions: C. elegans worm area imaging, day 7; series mostly up to 41.8 µM
# Method in brief: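 Viability read-out is GFP fluorescence of PE254-GFP-FLuc C. elegans, measured by laser cytometry (488 nm) at day 0, 3 and 7. Ten L1 worms per well were incubated 7 days at 21 °C with compounds and bacterial capsules in S medium.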
# [10] = target: Catechol O-methyltransferase (Homo sapiens) (UniProt P21964); experiment: Confirmatory Screen for Target Class Profiling of Small Molecule Inhibitors of Methyltransferases (AID 1745852); conditions: MTase-Glo luminescence, SAH detection, recombinant enzyme; measured here: COMT max response; stronger effect = lower value
# [11] = target: Guanidinoacetate N-methyltransferase (Homo sapiens) (UniProt Q14353); experiment: as above; conditions: MTase-Glo luminescence, SAH detection, recombinant enzyme; activity change, negative = inhibition: at 57.3 µM (top of the series)
# [12] = target: Nicotinamide N-methyltransferase (Homo sapiens) (UniProt P40261); experiment: as above; conditions: MTase-Glo luminescence, SAH detection, recombinant enzyme; measured here: NNMT max response; stronger effect = lower value
# [13] = target: Phenylethanolamine N-methyltransferase (Homo sapiens) (UniProt P11086); experiment: as above; conditions: MTase-Glo luminescence, SAH detection, recombinant enzyme; measured here: PNMT max response; stronger effect = lower value
# Phenylethanolamine N-methyltransferase (Homo sapiens), sequence (P11086 whole entry, looked up): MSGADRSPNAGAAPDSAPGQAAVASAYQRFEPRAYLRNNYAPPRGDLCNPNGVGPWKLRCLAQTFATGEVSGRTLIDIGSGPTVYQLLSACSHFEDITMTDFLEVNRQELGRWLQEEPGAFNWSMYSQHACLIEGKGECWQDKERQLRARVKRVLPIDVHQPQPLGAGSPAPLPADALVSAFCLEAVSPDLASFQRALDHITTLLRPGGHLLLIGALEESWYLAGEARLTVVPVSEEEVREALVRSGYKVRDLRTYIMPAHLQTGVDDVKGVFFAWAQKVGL
# Papain (Carica papaya), sequence (P00784 whole entry, looked up, the tested form may be a part): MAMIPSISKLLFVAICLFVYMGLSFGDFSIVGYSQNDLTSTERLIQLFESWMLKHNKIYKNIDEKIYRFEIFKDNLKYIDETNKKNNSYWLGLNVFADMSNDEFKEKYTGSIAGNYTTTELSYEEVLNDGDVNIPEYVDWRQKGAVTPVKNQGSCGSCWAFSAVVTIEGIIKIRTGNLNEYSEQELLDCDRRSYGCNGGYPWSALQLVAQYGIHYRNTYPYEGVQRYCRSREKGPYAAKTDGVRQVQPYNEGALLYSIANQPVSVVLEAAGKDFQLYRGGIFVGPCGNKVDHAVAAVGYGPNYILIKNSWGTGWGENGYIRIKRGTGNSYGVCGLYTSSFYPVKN
# Rap guanine nucleotide exchange factor 4 (Homo sapiens), sequence (Q8WZA2 whole entry, looked up): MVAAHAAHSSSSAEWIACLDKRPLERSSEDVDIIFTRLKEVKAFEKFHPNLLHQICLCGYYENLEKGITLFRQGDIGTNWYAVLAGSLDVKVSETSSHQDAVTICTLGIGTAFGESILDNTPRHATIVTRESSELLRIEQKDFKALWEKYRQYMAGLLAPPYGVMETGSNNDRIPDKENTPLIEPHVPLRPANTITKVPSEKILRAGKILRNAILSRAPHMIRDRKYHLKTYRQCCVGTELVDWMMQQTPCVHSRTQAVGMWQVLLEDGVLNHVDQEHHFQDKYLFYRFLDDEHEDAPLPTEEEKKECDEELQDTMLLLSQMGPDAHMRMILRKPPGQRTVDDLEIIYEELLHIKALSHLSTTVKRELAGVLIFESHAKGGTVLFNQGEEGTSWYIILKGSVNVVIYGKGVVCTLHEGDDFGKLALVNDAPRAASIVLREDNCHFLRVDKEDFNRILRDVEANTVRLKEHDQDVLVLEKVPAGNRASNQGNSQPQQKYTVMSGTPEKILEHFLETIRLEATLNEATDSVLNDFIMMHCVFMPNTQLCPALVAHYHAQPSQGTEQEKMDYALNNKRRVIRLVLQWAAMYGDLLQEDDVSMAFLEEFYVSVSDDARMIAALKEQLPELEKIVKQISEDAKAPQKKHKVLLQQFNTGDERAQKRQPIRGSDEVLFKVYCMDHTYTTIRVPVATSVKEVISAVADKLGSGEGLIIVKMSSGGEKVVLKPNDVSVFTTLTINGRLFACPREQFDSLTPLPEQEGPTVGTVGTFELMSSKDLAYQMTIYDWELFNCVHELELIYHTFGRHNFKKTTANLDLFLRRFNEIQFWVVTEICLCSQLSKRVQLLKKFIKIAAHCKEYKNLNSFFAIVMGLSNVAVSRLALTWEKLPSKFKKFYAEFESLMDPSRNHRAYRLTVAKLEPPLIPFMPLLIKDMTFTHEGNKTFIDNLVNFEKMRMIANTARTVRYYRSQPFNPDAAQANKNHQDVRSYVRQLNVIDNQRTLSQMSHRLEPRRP
# Rap guanine nucleotide exchange factor 3 (Homo sapiens), sequence (O95398 whole entry, looked up): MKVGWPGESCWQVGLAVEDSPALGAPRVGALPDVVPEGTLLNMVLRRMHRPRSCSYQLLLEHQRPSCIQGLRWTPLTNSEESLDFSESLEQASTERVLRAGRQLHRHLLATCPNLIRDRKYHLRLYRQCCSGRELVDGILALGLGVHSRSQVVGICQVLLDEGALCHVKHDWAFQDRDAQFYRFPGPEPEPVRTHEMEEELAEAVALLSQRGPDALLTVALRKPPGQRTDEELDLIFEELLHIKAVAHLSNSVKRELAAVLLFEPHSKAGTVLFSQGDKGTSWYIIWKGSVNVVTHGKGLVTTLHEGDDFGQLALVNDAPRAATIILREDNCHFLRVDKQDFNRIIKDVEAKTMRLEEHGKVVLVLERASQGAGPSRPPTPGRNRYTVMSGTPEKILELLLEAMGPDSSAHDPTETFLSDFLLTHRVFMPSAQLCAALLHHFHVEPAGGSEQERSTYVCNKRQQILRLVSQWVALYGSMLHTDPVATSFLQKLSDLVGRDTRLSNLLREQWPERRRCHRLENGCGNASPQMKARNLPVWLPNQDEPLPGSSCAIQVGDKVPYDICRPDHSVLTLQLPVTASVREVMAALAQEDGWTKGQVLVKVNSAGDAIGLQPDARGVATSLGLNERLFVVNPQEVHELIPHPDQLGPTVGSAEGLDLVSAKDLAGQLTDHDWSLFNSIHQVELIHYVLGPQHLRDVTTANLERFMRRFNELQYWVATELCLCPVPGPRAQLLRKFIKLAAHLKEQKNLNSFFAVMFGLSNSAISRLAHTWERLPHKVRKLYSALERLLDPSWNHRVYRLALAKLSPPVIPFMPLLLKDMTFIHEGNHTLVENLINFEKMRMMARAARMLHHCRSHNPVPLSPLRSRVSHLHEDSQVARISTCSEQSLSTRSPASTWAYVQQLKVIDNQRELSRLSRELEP
# Catechol O-methyltransferase (Homo sapiens), sequence (P21964 whole entry, looked up): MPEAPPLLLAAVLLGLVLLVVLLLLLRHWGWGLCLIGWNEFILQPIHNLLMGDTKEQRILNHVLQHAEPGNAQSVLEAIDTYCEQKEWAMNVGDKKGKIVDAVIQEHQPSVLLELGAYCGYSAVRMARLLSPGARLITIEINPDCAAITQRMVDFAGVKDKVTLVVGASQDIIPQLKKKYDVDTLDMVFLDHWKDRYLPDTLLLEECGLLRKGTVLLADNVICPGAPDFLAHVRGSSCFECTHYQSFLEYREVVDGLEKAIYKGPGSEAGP
# Nicotinamide N-methyltransferase (Homo sapiens), sequence (P40261 whole entry, looked up): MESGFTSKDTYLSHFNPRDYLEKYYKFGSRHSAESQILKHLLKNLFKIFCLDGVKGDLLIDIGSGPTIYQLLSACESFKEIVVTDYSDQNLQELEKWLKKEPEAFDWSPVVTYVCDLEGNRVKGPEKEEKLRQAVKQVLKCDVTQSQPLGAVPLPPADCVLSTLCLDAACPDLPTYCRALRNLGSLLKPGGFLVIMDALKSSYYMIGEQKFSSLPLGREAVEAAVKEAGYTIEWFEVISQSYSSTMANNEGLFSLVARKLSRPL
smiles,measurement,setting,value
CN(C)CCCN1c2ccccc2CCc2ccc(Cl)cc21,Potency,Papain (Carica papaya),inactive
same,Potency,[1],16.8 µM (active) and 18.6 µM (active)
CCOC(=O)Nc1ccc(NCc2ccc(F)cc2)nc1N,Potency,[2],inactive
same,Potency,[1],inactive
same,outcome,[3],inactive
same,Potency,[4],inactive
same,Potency,[5],inactive
same,Potency,[6],inactive
same,outcome,[7],inactive
same,Potency,[8],4.47 µM (active)
COC(=O)Nc1nc2ccc(C(=O)c3cccs3)cc2[nH]1,Potency,Papain (Carica papaya),inactive
same,Potency,[2],13.3 nM (active) and 93.4 nM (active)
same,Potency,[1],9.4 nM (active) and 66.1 nM (active)
same,outcome,[3],inactive
same,Potency,[4],inactive
same,Potency,[5],inactive
same,Potency,[6],inactive
CC(=O)OCC(CCn1cnc2cnc(N)nc21)COC(C)=O,Potency,Papain (Carica papaya),inactive
same,Potency,[2],inactive
same,Potency,[1],inactive
same,Potency,[9],inactive
CC1COc2c(N3CCN(C)CC3)c(F)cc3c(=O)c(C(=O)O)cn1c23 (configuration not stated),Potency,[2],inactive
same,Potency,[1],inactive
Clc1ccc(C(c2ccccc2Cl)C(Cl)Cl)cc1 (configuration not stated),Potency,Papain (Carica papaya),inactive
same,Potency,[2],inactive
same,Potency,[1],inactive
OCCN(CCO)c1nc(N2CCCCC2)c2nc(N(CCO)CCO)nc(N3CCCCC3)c2n1,Potency,Papain (Carica papaya),inactive
same,Potency,[2],6.68 µM (active) and inactive
same,Potency,[1],6.68 µM (active) and inactive
same,outcome,[3],inactive
same,Potency,[4],79.3 µM (active) and 70.6 µM (active) and 63 µM (active)
same,Potency,[5],79.3 µM (active) and 70.6 µM (active) and 112 µM (active)
same,Potency,[6],inactive
same,outcome,[7],inactive
same,Potency,[9],0.816 µM (active)
CN(Cc1cnc2nc(N)nc(N)c2n1)c1ccc(C(=O)N[C@@H](CCC(=O)O)C(=O)O)cc1,Potency,[2],9.4 nM (active) and 148 nM (active)
same,Potency,[1],9.4 nM (active) and 148 nM (active)
CC1(C)O[C@H]2CC(=O)OC[C@]23[C@H]2CC[C@@]4(C)[C@H](c5ccoc5)OC(=O)[C@H]5O[C@]54[C@]2(C)C(=O)C[C@@H]13,Potency,[2],inactive
same,Potency,[1],inactive
Cc1cn([C@H]2C[C@H](N=[N+]=[N-])[C@@H](CO)O2)c(=O)[nH]c1=O,Potency,[2],inactive
CN(C)C(=O)C(CCN1CCC(O)(c2ccc(Cl)cc2)CC1)(c1ccccc1)c1ccccc1,activity,[10],-5.52%
same,"activity change, negative = inhibition",[11],6.23%
same,activity,[12],-39.1%
same,activity,[13],-5.06%
same,Potency,[9],inactive
COc1cc2nc(N3CCN(C(=O)C4COc5ccccc5O4)CC3)nc(N)c2cc1OC (configuration not stated),Potency,Papain (Carica papaya),25.1 µM (active)
same,Potency,[9],23 µM (active)
O=C1Cc2cc(CCN3CCN(c4nsc5ccccc45)CC3)c(Cl)cc2N1,Potency,Papain (Carica papaya),3.55 µM (active)
same,Potency,[2],15 µM (active)
same,Potency,[1],20.5 µM (active)
CS(=O)(=O)CCNCc1ccc(-c2ccc3ncnc(Nc4ccc(OCc5cccc(F)c5)c(Cl)c4)c3c2)o1,Potency,[2],18.8 µM (active) and 9.16 µM (active) and 16.6 µM (active)
same,Potency,[1],11.9 µM (active) and 7.28 µM (active) and 16.6 µM (active)
CN1CCN(CCCN2c3ccccc3Sc3ccc(Cl)cc32)CC1,Potency,Papain (Carica papaya),inactive
same,Potency,[4],inactive
same,Potency,[6],35 µM (active)
CC(COc1ccccc1)N(CCCl)Cc1ccccc1 (configuration not stated),Potency,[2],inactive
same,Potency,[1],inactive
Cc1cn([C@H]2C=C[C@@H](CO)O2)c(=O)[nH]c1=O,Potency,Papain (Carica papaya),inactive
same,Potency,[2],inactive
same,Potency,[1],inactive
NCCS(=O)(=O)O,Potency,Papain (Carica papaya),inactive
same,Potency,[2],inactive
same,Potency,[1],inactive
same,outcome,[3],inactive
same,Potency,[4],inactive
same,Potency,[5],inactive
same,Potency,[6],inactive
